Hits are enriched below; roughly 32% of the tested compounds scored in any of these assays.
PostGolgi yeast = phenotypic screen on post-Golgi transport, primary screen; post-Golgi transport phenotypic cell assay; inhibition, % at 10 µM; 98,000 compounds, 0.9% hits;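 further: yeast cells grown in 1536-well plates; yeast grown about 18 h at 30C before absorbance read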
PostGolgi ctrl = growth inhibition of yeast control strain, primary screen, counter-screen for post-Golgi transport modulator project | inhibition, % at 10 µM | efflux-deficient yeast background strain, growth absorbance A615, 16 h | 98,000 compounds, 5% hits
CYP2C9 inhib = blockers of cytochrome P450 2C9 activity – biochemical, luminescence, ADME assay, primary screen | AID 777, 2007 | P11712 | 96,000 compounds, 20% hits | CYP2C9 Supersomes, luciferin-H conversion | inhibition, % at 5 µM;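 active means blocking of liver enzyme CYP2C9 beyond about 50% at 5 µM, limit read from the data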
CYP2C9 activ = human CYP2C9 activators, primary screen, biochemical, luminescence; recombinant CYP2C9, luciferin-H conversion; active compounds read high; factor 1 = untreated enzyme, 0 = blocked; activation factor at 5 µM; 96,000 compounds, 1.4% hits; Cytochrome P450 2C9 (Homo sapiens), P11712; AID 1024, 2008;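 active means activation factor of 2 or more for CYP2C9 at a 5 µM dose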;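 further: 0 = sulfaphenazole-blocked wells and 1 = vehicle-only wells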
CYP2C19 inh = blockers of cytochrome P450 2C19 activity – biochemical, luminescence, ADME assay, primary screen | CYP2C19 Supersomes, luciferin-H EGE luminescence, 30 min | P33261 | 96,000 compounds, 21% hits | inhibition, % at 5 µM | AID 778, 2007;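 active means CYP2C19 inhibition above a set limit at 5 µM in the primary screen, cut at about 50% in these data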;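 further: plate controls were negative control wells for no effect and 2.5 mM tranylcypromine positive control for full effect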
Target sequence (P33261 whole entry, looked up): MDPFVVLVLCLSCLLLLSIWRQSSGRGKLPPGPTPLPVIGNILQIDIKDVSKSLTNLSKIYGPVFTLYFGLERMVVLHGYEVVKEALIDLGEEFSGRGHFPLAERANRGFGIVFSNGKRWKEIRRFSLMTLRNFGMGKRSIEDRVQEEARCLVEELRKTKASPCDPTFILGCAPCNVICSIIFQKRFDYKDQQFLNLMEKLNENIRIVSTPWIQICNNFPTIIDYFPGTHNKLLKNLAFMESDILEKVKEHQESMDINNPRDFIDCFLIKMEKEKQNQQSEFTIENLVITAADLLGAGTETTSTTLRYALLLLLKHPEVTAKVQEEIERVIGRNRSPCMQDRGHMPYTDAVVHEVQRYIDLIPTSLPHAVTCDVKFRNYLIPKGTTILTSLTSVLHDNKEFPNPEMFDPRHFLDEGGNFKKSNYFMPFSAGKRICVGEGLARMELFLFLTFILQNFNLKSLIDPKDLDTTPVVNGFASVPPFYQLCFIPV
CYP2C19 activ = human CYP2C19 activators, primary screen, biochemical, luminescence | Cytochrome P450 2C19 (Homo sapiens), P33261 | recombinant CYP2C19, luciferin-H EGE luminescence; active compounds read high; 0 = fully inhibited enzyme, 1 = untreated enzyme | activation factor at 5 µM | 96,000 tested, under 10 active;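 active means activation factor of at least 2 at 5 µM in the primary screen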;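 further: 0 = wells with 2.5 mM tranylcypromine and 1 = vehicle-only wells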
* hit, by the source's call; nt = not tested or not shown. Unless noted, no stated cut-off is given here; in the data, active means inhibition above about 30%; inactive means the rest.

SMILES	PostGolgi yeast	PostGolgi ctrl	CYP2C9 inhib	CYP2C9 activ	CYP2C19 inh	CYP2C19 activ
O=C(O)C1CSC2(c3ccc4c(c3)OCCO4)CCC(=O)N12 (stereo not given)	4	3	4	1	-5	1.1
CCCC(=N)C1=C(O)CC(CC(C)SCC)CC1=O (stereo not given)	4	2	66*	0.3	82*	0.2
CCC(CC)C(=O)Nc1c(C)n(C)n(-c2ccccc2)c1=O	3	17	51*	0.5	3	1
Cc1ccc2nc(N3C(=O)C(O)=C(C(=O)c4ccco4)C3c3cccs3)sc2c1 (stereo not given)	1	11	96*	0	9	0.9
CC(C)Cn1cnc2c(c(-c3ccccc3)c(-c3ccccc3)n2Cc2ccco2)c1=N	83*	62*	32	0.7	20	0.8
O=C(COC(=O)CCCNC(=O)c1ccc(Cl)cc1)NCc1ccccc1Cl	19	6	70*	0.3	56*	0.4
CCOc1ccccc1N1C(=O)CC(Sc2ncccc2C(=O)O)C1=O (stereo not given)	0	9	-30	1.3	-18	1.2
Cc1noc(C)c1C(=O)Nc1sc(C)c(-c2ccccc2)c1C#N	6	28	76*	0.2	62*	0.4
O=C(c1ccco1)N1CCN=C1SCc1ccc(F)cc1	-10	4	10	0.9	-12	1.1
COc1ccc(C2=NOC(C(=O)NCCCn3ccnc3)C2)cc1 (stereo not given)	11	16	84*	0.2	84*	0.2
O=C(CCc1nc(-c2ccccc2F)no1)NC1CCCCCC1	-7	-2	28	0.7	27	0.7
CCOC(=O)c1cc(CNC(=O)c2c(C)oc3c2CCCC3)c(C)o1	0	-6	18	0.8	16	0.8
CCCC(c1nnnn1CCOC)N1CCN(C(=O)c2ccco2)CC1 (stereo not given)	-1	6	44	0.6	50*	0.5
COC(=O)c1sccc1NC(=O)c1ccco1	nt	nt	2	1	-9	1.1
CCCCC(=O)Nc1ccc(C(=O)Nc2nc(CC(=O)OCC)cs2)cc1	-4	0	68*	0.3	22	0.8
Cc1occc1C(=O)N1CCN(C(c2ccccc2)c2ccccc2)CC1	-8	10	53*	0.5	35	0.7
CCCCN(CC)Cc1ccc(CNC(=O)Nc2ccc(OC)cc2OC)o1	-4	8	2	1	0	1
O=C1OC(c2ccccc2)=C/C1=C/N1CCCCC1	-1	31*	4	1	37	0.6
Cc1ccc(S(=O)(=O)N(CCCO)Cc2cc3c(C)ccc(C)c3[nH]c2=O)cc1	9	9	56*	0.4	9	0.9
O=C(O)c1cccc(COc2ccccc2Cl)c1	-11	11	95*	0	97*	0
CC(=O)C1C(c2ccc(F)cc2)NC(=O)NC1(O)C(F)(F)F (stereo not given)	-1	4	-3	1	7	0.9
CC(C)(C)c1ccc(COn2c(=O)c(-c3ccco3)[n+]([O-])c3ccccc32)cc1	-1	8	-8	1.1	6	0.9
CC1Oc2ccccc2N(CC(=O)NCc2cccs2)C1=O (stereo not given)	0	7	nt	nt	nt	nt
Cn1cc(CC(=O)Nc2cccc(C#N)c2)c2ccccc21	16	8	-212	3.1*	48	0.5
CN(C)c1ccnc(Oc2ccc(C(C)(C)C)cc2)c1C#N	14	9	-7	1.1	4	1
SMILES	PostGolgi yeast	PostGolgi ctrl	CYP2C9 inhib	CYP2C9 activ	CYP2C19 inh	CYP2C19 activ
O=C(NCc1nc2ccccc2[nH]1)c1cccc(S(=O)(=O)N2CCCC2)c1	-13	1	39	0.6	4	1
Cc1ccc(S(=O)(=O)Nc2cccc(-c3cn4ccsc4n3)c2)cc1	-6	46*	99*	0	100*	0
Cn1c(C(O)c2ccc(Cl)cc2)nc(Cl)c1Cl (stereo not given)	-1	15	15	0.9	91*	0.1
C=CCSc1nccc(-c2cc(Cl)sc2Cl)n1	-10	15	72*	0.3	80*	0.2
CCOC(=O)C1CCN(Cc2ccc(O)c(OC)c2)CC1	7	6	3	1	30	0.7
CN(C)S(=O)(=O)Oc1ccccc1C(=O)Nc1cccc(C(F)(F)F)c1	2	14	8	0.9	86*	0.1
CC(=O)c1ccc(-c2nc3c4ccccc4ccn3c2C(C)=O)o1	8	4	4	1	17	0.8
S=c1[nH]ncn1/N=C/c1cccc(Oc2ccccc2)c1	-5	13	50	0.5	61*	0.4
CSc1nccc(Nc2ccccc2)c1C#N	8	7	69*	0.3	59*	0.4
O=C(O)CCn1c(=O)c2ccccc2c2ccccc2c1=O	-9	-4	24	0.8	18	0.8
O=C(Nc1ccc(Cl)cn1)C1CCCN1S(=O)(=O)c1cccc2ccccc12 (stereo not given)	-3	50*	-21	1.2	32	0.7
O=C(CSc1nnc(C2CC2)n1-c1ccccc1)NCCc1ccccc1	-11	4	5	1	18	0.8
Cc1ccc(NCc2nnc(SCC(=O)NCc3ccco3)n2CC2CCCO2)cc1Cl (stereo not given)	-10	4	56*	0.4	41	0.6
O=C(NCCc1c[nH]c2ccccc12)c1cnc2sccn2c1=O	-2	9	-152	2.5*	89*	0.1
COc1ccc(-c2nnn(CC(=O)Nc3sc4c(c3C#N)CCCC4)n2)cc1	-2	3	54*	0.5	18	0.8
O=S(=O)(Nc1ccc2c(c1)OCCO2)c1ccc(Br)s1	7	17	96*	0	98*	0
CCOC(=O)N1CCC(NC(=O)c2ccc3c(c2)N(C)CCS3)CC1	-5	13	nt	nt	nt	nt
COC(=O)CSC1=C(C#N)C(c2cccc(F)c2)CC(=O)N1 (stereo not given)	8	9	44	0.6	28	0.7
CCN1CCCC1Cn1cnc2c([nH]c3cccc(Cl)c32)c1=O (stereo not given)	4	-2	8	0.9	7	0.9

Screening results: PubChem, several laboratories
